Results reported in PubChem BioAssay AID1159580 (chemical genetic matrix, 2015).
Where “and” joins values, the source holds several entries; their conditions need not be identical. Equal values may be shown once. The campaign covered roughly 5,500 compounds. About 2,000 (36%) were called active. Roughly 18% stayed inconclusive and do not appear here. Cut-off read from the data, not from the text of the source: active = normalized growth mostly below about 0.91 (no sharp cut-off); inconclusive = no clear call, values can overlap the other calls; inactive = mostly above about 0.92. Some of the results follow.

Experiment: chemical genetic growth profiling, strain panel (AID 1159580);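 note: tested at 20 µM; growth read once vehicle control cultures reached saturation at 30 °C; 1 = growth at the plate median or of vehicle wells; lower values mean less growth of the strain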
Settings: S. cerevisiae deletion strains, growth OD

Compound: O=C1OC(=O)C2C3CCC(O3)C12 (stereo not given)
- normalized growth (locus YAL013W, strain DEP1, stronger effect = lower value): 1.03 (inactive)
- normalized growth (locus YAL021C, strain ccr4, stronger effect = lower value): 1.02 (inactive)
- normalized growth (locus YAL026C, strain drs2, stronger effect = lower value): 1.02 (inactive)
- normalized growth (locus YAL030W, strain snc1, stronger effect = lower value): 1.03 (inactive)
- normalized growth (locus YAL040C, strain CLN3, stronger effect = lower value): 1 (inactive)
- normalized growth (locus YBL061C, strain skt5, stronger effect = lower value): 1.01 (inactive)
- normalized growth (locus YBR009C, strain hhf1, stronger effect = lower value): 1 (inactive)
- normalized growth (locus YBR021W, strain FUR4, stronger effect = lower value): 0.947 (inactive)
- normalized growth (locus YBR023C, strain chs3, stronger effect = lower value): 1.02 (inactive)
- normalized growth (locus YBR171W, strain sec66, stronger effect = lower value): 1.02 (inactive)
- normalized growth (locus YBR229C, strain ROT2, stronger effect = lower value): 1 (inactive)
- normalized growth (locus YBR231C, strain swc5, stronger effect = lower value): 1 (inactive)
- normalized growth (locus YBR279W, strain paf1, stronger effect = lower value): 1 (inactive)
- normalized growth (locus YCL011C, strain gbp2, stronger effect = lower value): 1.01 (inactive)
- normalized growth (locus YCL016C, strain dcc1, stronger effect = lower value): 1.03 (inactive)
- normalized growth (locus YCL029C, strain bik1, stronger effect = lower value): 0.966 (inactive)
- normalized growth (locus YCL061C, strain MRC1 (second series), stronger effect = lower value): 1 (inactive)
- normalized growth (locus YCL069W, strain vba3, stronger effect = lower value): 0.994 (inactive)
- normalized growth (locus YCR088W, strain abp1, stronger effect = lower value): 1.01 (inactive)
- normalized growth (locus YDL005C, strain med2, stronger effect = lower value): 1.01 (inactive)
- normalized growth (locus YDL035C, strain GPR1, stronger effect = lower value): 1.01 (inactive)
- normalized growth (locus YDL040C, strain nat1, stronger effect = lower value): 1 (inactive)
- normalized growth (locus YDL074C, strain BRE1, stronger effect = lower value): 1.01 (inactive)
- normalized growth (locus YDL101C, strain DUN1, stronger effect = lower value): 1.01 (inactive)
- normalized growth (locus YDL134C, strain PPH21, stronger effect = lower value): 1.02 (inactive)
- normalized growth (locus YDL185W, strain tfp1, stronger effect = lower value): 0.937 (inactive)
- normalized growth (locus YDL192W, strain arf1, stronger effect = lower value): 0.977 (inactive)
- normalized growth (locus YDR001C, strain nth1, stronger effect = lower value): 1 (inactive)
- normalized growth (locus YDR069C, strain doa4, stronger effect = lower value): 1.01 (inactive)
- normalized growth (locus YDR101C, strain arx1, stronger effect = lower value): 0.982 (inactive)
- normalized growth (locus YDR137W, strain rgp1, stronger effect = lower value): 1.06 (inactive)
- normalized growth (locus YDR150W, strain NUM1, stronger effect = lower value): 1.03 (inactive) and 1 (inactive)
- normalized growth (locus YDR159W, strain sac3, stronger effect = lower value): 0.98 (inactive)
- normalized growth (locus YDR162C, strain NBP2, stronger effect = lower value): 0.987 (inactive)
- normalized growth (locus YDR195W, strain ref2): 0.975 (inactive)
- normalized growth (locus YDR297W, strain sur2, stronger effect = lower value): 0.998 (inactive)
- normalized growth (locus YDR318W, strain mcm21, stronger effect = lower value): 0.981 (inactive)
- normalized growth (locus YDR334W, strain swr1, stronger effect = lower value): 0.992 (inactive)
- normalized growth (locus YDR335W, strain msn5, stronger effect = lower value): 1.02 (inactive)
- normalized growth (locus YDR363W, strain ESC2, stronger effect = lower value): 1.03 (inactive)
- normalized growth (locus YDR388W, stronger effect = lower value): 0.956 (inactive)
- normalized growth (locus YDR392W, strain spt3, stronger effect = lower value): 1.09 (inactive)
- normalized growth (locus YDR502C, strain sam2, stronger effect = lower value): 0.966 (inactive)
- normalized growth (locus YEL003W, strain gim4, stronger effect = lower value): 1.01 (inactive)
- normalized growth (locus YEL037C, strain rad23, stronger effect = lower value): 1.02 (inactive)
- normalized growth (locus YEL061C, strain CIN8 (second series), stronger effect = lower value): 1 (inactive)
- normalized growth (locus YEL061C, strain CIN8, stronger effect = lower value): 1.02 (inactive)
- normalized growth (locus YER002W, strain NOP16, stronger effect = lower value): 1.02 (inactive)
- normalized growth (locus YER015W, strain faa2, stronger effect = lower value): 1.01 (inactive)
- normalized growth (locus YER016W, strain bim1, stronger effect = lower value): 1.01 (inactive)
- normalized growth (locus YER110C, stronger effect = lower value): 0.97 (inactive)
- normalized growth (locus YER111C, strain swi4, stronger effect = lower value): 1.02 (inactive)
- normalized growth (locus YER155C, strain BEM2 (second series), stronger effect = lower value): 1.02 (inactive)
- normalized growth (locus YER155C, strain BEM2, stronger effect = lower value): 1.02 (inactive)
- normalized growth (locus YER167W, strain BCK2, stronger effect = lower value): 1 (inactive)
- normalized growth (locus YFR010W, strain ubp6, stronger effect = lower value): 0.967 (inactive)
- normalized growth (locus YGL078C, strain dbp3, stronger effect = lower value): 0.98 (inactive)
- normalized growth (locus YGL086W, strain mad1, stronger effect = lower value): 0.995 (inactive)
- normalized growth (locus YGL167C, strain pmr1, stronger effect = lower value): 1.01 (inactive)
- normalized growth (locus YGL173C, strain kem1, stronger effect = lower value): 1 (inactive)
- normalized growth (locus YGL227W, strain vid30, stronger effect = lower value): 0.996 (inactive)
- normalized growth (locus YGL240W, strain doc1, stronger effect = lower value): 0.981 (inactive)
- normalized growth (locus YGL248W, strain PDE1, stronger effect = lower value): 1.01 (inactive)
- normalized growth (locus YGL253W, strain hxk2, stronger effect = lower value): 1.03 (inactive)
- normalized growth (locus YGR078C, strain PAC10, stronger effect = lower value): 1.03 (inactive)
- normalized growth (locus YGR135W, strain pre9, stronger effect = lower value): 0.967 (inactive)
- normalized growth (locus YGR229C, strain SMI1, stronger effect = lower value): 1.02 (inactive)
- normalized growth (locus YGR252W, strain gcn5, stronger effect = lower value): 0.982 (inactive)
- normalized growth (locus YHR013C, strain ard1, stronger effect = lower value): 1.05 (inactive)
- normalized growth (locus YHR027C, strain rpn1, stronger effect = lower value): 1.04 (inactive)
- normalized growth (locus YHR030C, strain SLT2, stronger effect = lower value): 1.01 (inactive) and 0.877 (inactive)
- normalized growth (locus YHR079C, strain IRE1 (second series), stronger effect = lower value): 0.98 (inactive)
- normalized growth (locus YHR079C, strain IRE1, stronger effect = lower value): 0.919 (inactive)
- normalized growth (locus YHR094C, strain hxt1, stronger effect = lower value): 0.98 (inactive)
- normalized growth (locus YHR129C, strain ARP1, stronger effect = lower value): 1.03 (inactive)
- normalized growth (locus YHR142W, strain chs7, stronger effect = lower value): 1.04 (inactive)
- normalized growth (locus YHR200W, strain rpn10, stronger effect = lower value): 0.977 (inactive)
- normalized growth (locus YIL066C, strain RNR3, stronger effect = lower value): 1.02 (inactive)
- normalized growth (locus YIL073C, strain SPO22, stronger effect = lower value): 1.02 (inactive)
- normalized growth (locus YIL125W, strain kgd1, stronger effect = lower value): 0.973 (inactive)
- normalized growth (locus YIR030C, strain dcg1, stronger effect = lower value): 0.985 (inactive)
- normalized growth (locus YJL092W, strain hpr5, stronger effect = lower value): 1.01 (inactive)
- normalized growth (locus YJL095W, strain BCK1 (second series), stronger effect = lower value): 1.01 (inactive)
- normalized growth (locus YJL095W, strain BCK1, stronger effect = lower value): 1 (inactive) and 0.875 (active)
- normalized growth (locus YJL115W, strain asf1, stronger effect = lower value): 1 (inactive)
- normalized growth (locus YJL129C, strain trk1, stronger effect = lower value): 1.03 (inactive)
- normalized growth (locus YJL134W, strain LCB3, stronger effect = lower value): 1.01 (inactive)
- normalized growth (locus YJL154C, strain vps35, stronger effect = lower value): 0.999 (inactive)
- normalized growth (locus YJL164C, strain tpk1, stronger effect = lower value): 1 (inactive)
- normalized growth (locus YJL166W, strain qcr8, stronger effect = lower value): 0.99 (inactive)
- normalized growth (locus YJL168C, strain set2, stronger effect = lower value): 0.984 (inactive)
- normalized growth (locus YJL187C, strain SWE1 (second series), stronger effect = lower value): 1.01 (inactive)
- normalized growth (locus YJR043C, strain POL32, stronger effect = lower value): 1 (inactive)
- normalized growth (locus YJR066W, strain TOR1, stronger effect = lower value): 0.872 (inactive)
- normalized growth (locus YJR075W, strain HOC1, stronger effect = lower value): 1.02 (inactive)
